Calls of active or inactive are those of the source. The rule behind the calls is not given here.
target: Protein kinase 7 (PK7), Plasmodium falciparum 3D7 (PF3D7_0213400) (UniProt Q7YTF7); experiment: inhibition of Plasmodium PK7 catalytic activity – biochemical, TCAMS antimalarial set, Kinase-Glo luminescence (AID 1159587); details: recombinant PfPK7, Kinase-Glo ATP depletion luminescence
Sequence (Q7YTF7 1-343): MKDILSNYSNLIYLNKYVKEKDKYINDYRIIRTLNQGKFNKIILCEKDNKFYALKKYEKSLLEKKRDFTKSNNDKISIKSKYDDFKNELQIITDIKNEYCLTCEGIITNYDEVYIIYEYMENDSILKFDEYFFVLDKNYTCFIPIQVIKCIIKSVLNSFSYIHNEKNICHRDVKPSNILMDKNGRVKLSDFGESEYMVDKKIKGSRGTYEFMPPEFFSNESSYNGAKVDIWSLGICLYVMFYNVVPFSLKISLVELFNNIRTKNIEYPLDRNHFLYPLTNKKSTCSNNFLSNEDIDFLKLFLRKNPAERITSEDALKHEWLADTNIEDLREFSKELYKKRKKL

Row | SMILES | outcome
1 | O=C(Nc1ccc(-c2nc3ccccc3[nH]2)cc1)c1ccc(S(=O)(=O)N2CCc3ccccc32)cc1 | inactive
2 | CCCCNCc1ccc(-c2nc(CN(Cc3ccc(Cl)c(Cl)c3)S(=O)(=O)c3ccc(NC(C)=O)cc3)cs2)cc1 | inactive
3 | CCCCCCCN1CC[C@@H](CCCc2ccnc3ccc(OCC4CCCNC4)cc23)[C@@H](CC)C1 (stereo not given in full) | inactive
4 | COc1ccc(NC(=O)NC2CCN(c3ccnc4cc(Cl)ccc34)C2)cc1 (stereo not given) | inactive
5 | CCOc1ccc2c(NN=Cc3cc(OC)c(OC)cc3OC)cc(C)nc2c1 | inactive
6 | CCc1cc(NC2CCN(C)CC2)nc(Nc2ccc(C)cc2)n1 | inactive
7 | O=C(CCC1CCCC1)N(Cc1ccc(-c2ccc(CNCCc3ccccc3)cc2)cc1)C1CCCNC1 (stereo not given) | inactive
8 | Cc1cc(C(=O)Nc2ccc3c(c2)CCN3C2CCN(Cc3cc(F)cc(F)c3F)C2)no1 (stereo not given) | inactive
9 | CC(C)C(C(=O)Nc1ccc(S(=O)(=O)N(C)C)cc1)c1ccc(Cl)cc1 (stereo not given) | inactive
10 | CCCC1N=C(N)N=C(N)N1c1ccc(OC)cc1 (stereo not given) | inactive
11 | CSc1cccc(NC(=O)c2cc3ccccc3oc2=O)c1 | inactive
12 | CCc1c[nH]c2c(N3CCCCS3(=O)=O)cc(C(=O)N[C@@H](Cc3ccccc3)[C@H](O)CNCc3cccc(OC)c3)cc12 | inactive
13 | CCn1c(-c2nonc2N)nc2c(C#CC(C)(C)O)ncc(OCCNCCc3ccc(OC)cc3)c21 | inactive
14 | O=C(CCc1nc2c(cnn2-c2ccccc2)c(=O)[nH]1)NC1CCSc2ccccc21 (stereo not given) | inactive
15 | CCOC(=O)c1ccc(NC(=O)N(Cc2ccc(-c3cccc(CN4CCNCC4)c3)cc2)C2CCN(Cc3ccccc3)CC2)cc1 | inactive
16 | COc1ccc(O)c(C(=O)c2cc(C(=O)NCCc3ccccc3)c(=O)n(CCc3ccccc3)c2)c1 | inactive
17 | Cc1nn(CC(O)Cn2c3ccc(Br)cc3c3cc(Br)ccc32)c(C)c1Br (stereo not given) | inactive
18 | NC1CCN(c2nc(NCCCc3ccc(O)cc3)nc(NCc3cccc4ccccc34)n2)CC1 | inactive
19 | Cn1nccc1C(=O)NCCNCc1cccc(-c2ccc(-c3nc4ccccc4[nH]3)s2)c1 | inactive
20 | O=C(NC(Cc1ccccc1)C(=O)O)c1cc(=O)c2ccccc2o1 (stereo not given) | inactive

Row | SMILES | outcome
21 | COc1cc(NC(=O)N2CCOC(CCN3CCC(c4ccccc4)CC3)(c3ccc(Cl)c(Cl)c3)C2)cc(OC)c1 (stereo not given) | inactive
22 | CN(C)CCOc1ccc2c(c1)CN(C)CC2c1ccccc1 (stereo not given) | inactive
23 | CC(Cl)=CCc1c(C)[nH]c2c(ccc3ccccc32)c1=O | inactive
24 | COc1ccc2ncc(F)c(CCN3CC[C@@H](CNCc4nc5c(cc4C)SCC(=O)N5)C3)c2n1 | inactive
25 | CC1(C)[C@H]2CC[C@@H](CNc3nc(NCC(=O)Nc4ccc5ccccc5c4)nc(N4CCC(N5CCCC5)CC4)n3)[C@@H]1C2 | inactive
26 | CCNc1cc(C(=O)N[C@@H](Cc2cccc(F)c2)[C@H](O)CNC(C)CCCC(C)C)cc(N2CCCCS2(=O)=O)c1 (stereo not given in full) | inactive
27 | C[C@@H]1CN(C(c2cccc(O)c2)c2cccc(C(=O)N(C)c3cccc(F)c3)c2)[C@@H](C)CN1C(c1cccc(O)c1)c1cccc(C(=O)N(C)c2cccc(F)c2)c1 (stereo not given in full) | inactive
28 | O=C(NCCCCCN1CCC(c2c[nH]c3ccccc23)C1)Nc1ccc(Cl)c(Cl)c1 (stereo not given) | inactive
29 | CC(Cc1ccc(OCCN2CCN(c3ccc(Cl)cc3)CC2)cc1)NCC(O)c1cccc(C(F)(F)F)c1 (stereo not given) | inactive
30 | COc1ccc2c(c1)ncn2-c1cc(OCc2ccncc2Br)c(C(N)=O)s1 | inactive
31 | CC(C)N1CCN(CCCCNc2c3ccccc3nc3ccccc23)CC1 | inactive
32 | N#Cc1ccc2c(c1)CCN(CCC1CCC(NC(=O)c3cc4ccc(Br)cc4[nH]3)CC1)C2 (stereo not given) | inactive
33 | COc1ccccc1CNc1nc(Nc2ccccc2C)nc2ccccc12 | inactive
34 | CNC(=O)NC1CCN(Cc2c(-c3cccs3)nc3ccccc3c2C(=O)N[C@@H](C)C2CCCCC2)CC1 | inactive
35 | N#Cc1cccc(NC(=O)Nc2ccc(-c3csc(-c4nc5ccccc5[nH]4)c3)cc2)c1 | inactive
36 | COc1ccc2nccc(N3CCC(NCCNCc4ccc5c(n4)NC(=O)CO5)C3)c2n1 (stereo not given) | inactive
37 | Cn1c(NCc2cc(F)cc3c2OCOC3)nc2cc(Nc3ccnc(Nc4cccc(CS(C)(=O)=O)c4)n3)ccc21 | inactive
38 | CC(=O)c1c[nH]c(C(=O)Nc2ccc(-c3cn4ccccc4n3)cc2)c1 | inactive
39 | C=C1N(C)c2cc([N+](=O)[O-])c(N)cc2C1(C)C | inactive
40 | CC(C)CCn1c(Sc2ccc(C#N)c([N+](=O)[O-])c2)nnc1-c1ccccc1Cl | inactive

Source: PubChem BioAssay
